Consider 112 compounds from PubChem BioAssay AID624111 (Johns Hopkins Ion Channel Center, 2012).

Hit rate of the full screen: of about 4,000 compounds, about 60 (2%) were called active.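 The calls were made as follows: active = duplicate-averaged calcium fluorescence ratio at least three times the standard deviation of buffer wells, a nonspecific response in parental cells; inactive = the rest.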 Only a selection was taken, and actives are over-represented in it overall.

The nature of this assay: nonspecific calcium signal in parental HEK293, confirmation, counter-screen for MrgX1 antagonist project, parental HEK293 cells, Fluo-4 calcium flux (AID 624111). The conditions noted are these: parental HEK293, Fluo-4 calcium fluorescence, FDSS; at 10 µM.
`Cc1onc(-c2ccccc2)c1C(=O)NNC(=S)NC(=O)c1ccc(F)cc1`: the fluorescence ratio F(max-min)/F0 entry is “inactive”.
With `COc1ccc(C(=O)NC(=S)NNC(=O)c2c(-c3ccccc3)noc2C)cc1`, the fluorescence ratio F(max-min)/F0 result was “inactive”.
Under `Cc1ccc2cc(/C=N/Nc3ccc(C(=O)O)cc3)c(Cl)nc2c1` stands “inactive”; under `CCC1CCCCN1CCNC(=O)c1[nH]c(C)c(C(C)=O)c1C` (configuration not stated), “inactive”; under `O=C(COC(=O)C1CCN(S(=O)(=O)c2ccc3c(c2)OCCO3)CC1)Nc1ccccc1OC(F)F`, “inactive”.
Then `CC(C)CC(=O)NC(=S)NNC(=O)c1cccc([N+](=O)[O-])c1`, with “inactive”; and `NC(=O)c1c(Nc2nc3c(F)cccc3s2)sc2c1CCCC2`, with “inactive”; and `C=CCSc1nc(Cc2ccc(Cl)cc2)nc2ccccc12`, with “inactive”.
Then `CCOC(=O)C1=C(O)CSC1=Nc1cccc(Cl)c1`, with “inactive”; and `CN1/C(=C\C=C2\N=C(c3ccc(F)cc3)OC2=O)C(C)(C)c2ccccc21`, with “inactive”; and `Cc1ccc2c(C)c(C(=O)N(C)CCC3CCCCO3)oc2c1C` (configuration not stated), with “inactive”.
Regarding `CCOc1ccc(C2=CC(c3ccccc3)n3ncnc3N2)cc1` (configuration not stated), the fluorescence ratio F(max-min)/F0 entry was “inactive”.
Under `O=C(Nc1ccccc1)c1nnsc1S(=O)(=O)c1ccc(Cl)cc1` stands “inactive”; under `CC1(C(=O)O)CCC(C(=O)Nc2ccc(Cl)c(Cl)c2)C1(C)C` (configuration not stated), “inactive”; under `Cc1c(C(=O)N2CCN(c3ccc(F)cc3)CC2)oc2c1C(=O)CCC2`, “inactive”.
`O=C(CSc1ncccn1)NC(=O)NCc1ccccc1`: the fluorescence ratio F(max-min)/F0 result is “inactive”.
Then `O=c1cc(CSc2ccccn2)nc(N2CCN(c3ccccc3)CC2)[nH]1`, with “inactive”.
Then `CCOC(=O)C1=C(O)/C(=C/c2cc(C)n(-c3ccccc3)c2C)N=C1C`, with “inactive”; and `Cc1ccc(Cc2cnc(N)s2)o1`, with “inactive”.
Then `O=C(c1cccs1)C1C(c2ccc(Br)cc2)NC(=S)NC1(O)C(F)(F)F` (configuration not stated), with “inactive”.
As to `Cc1cc(Br)ccc1NC(=O)c1cnc(N2CCN(c3ccccn3)CC2)c2ccccc12`, the fluorescence ratio F(max-min)/F0 entry is “inactive”.
Under `CCOC(=O)c1c(NC(=O)CSc2cn(CC)c3ccccc23)sc2c1CCC2` stands “inactive”.
Then `CCOc1ccc(C(=O)NC2CCN(S(=O)(=O)CC)CC2)cc1`, with “inactive”.
Under `Cc1ccc(-n2cnc3ncnc(-c4ccccc4)c32)cc1` stands “inactive”.
On to `Cc1ccc(-n2[nH]c(C)c(/C=N/N3C(=O)c4cccc5cccc(c45)C3=O)c2=O)cc1`, for which the fluorescence ratio F(max-min)/F0 entry is “inactive”.
In the case of `Cc1ccc(OC(=O)c2cc3ccccc3o2)cc1`, the fluorescence ratio F(max-min)/F0 result is “inactive”.
Regarding `COC(=O)c1c(NC(=O)c2c(Cl)cnn2C)sc(C)c1C`, the fluorescence ratio F(max-min)/F0 entry was “inactive”.
Under `O=C(NC1CCCCC1)C1c2ccccc2C(=O)N1Cc1ccco1` (configuration not stated) stands “inactive”; under `O=C1Cc2ccccc2Sc2ccc(Cl)cc21`, “inactive”; under `COC(=O)c1sccc1NS(=O)(=O)c1ccc(F)cc1F`, “inactive”.
Under `Cc1ccc(-c2nn(C(C)(C)C)c3ncnc(N)c23)cc1` stands “inactive”; under `Cc1ccc(CS(=O)(=O)c2ncc(Cl)c(C(=O)Nc3nnc(C)s3)n2)cc1`, “inactive”; under `COc1cc(C2/C(=C(\O)c3ccc4c(c3)CC(C)O4)C(=O)C(=O)N2Cc2ccco2)ccc1O` (configuration not stated), “inactive”.
Turning to `CCOc1ccccc1C1CC(c2ccc(Cl)cc2)Nc2nc(N)nn21` (configuration not stated), the fluorescence ratio F(max-min)/F0 entry was “inactive”.
Under `Cc1ccc(S(=O)(=O)N(C)c2nc3ccccc3n3c(C(C)C)nnc23)cc1` stands “inactive”.
Regarding `CCCc1nc2c(c(=O)c3ccccc3n2C)c(=O)n1C1CCCCCC1`, the fluorescence ratio F(max-min)/F0 result is “inactive”.
Then `COCCCNC(=O)C1CCN(c2ccc(N3CCOCC3)nn2)CC1`, with “inactive”; and `CCCCOC(=O)CNc1nnc(SCC(=O)OCC)[nH]c1=O`, with “inactive”.
Then `COc1ccc2c(c1)OC(O)(C(F)(F)C(F)F)CC2=O` (configuration not stated), with “inactive”; and `OCc1ccc(OCCCOc2cccc3cccnc23)cc1`, with “inactive”.
Turning to `C=CCNC(=O)c1cc(-c2ccccc2O)on1`, the fluorescence ratio F(max-min)/F0 result is “inactive”.
Then `Cc1cccc(NC(=O)COc2ccccc2C)n1`, with “inactive”; and `CN1C(CC(=O)Nc2ccc(Br)cc2)c2ccccc2CC1(C)C` (configuration not stated), with “inactive”; and `CCOC(=O)c1cn(Cc2cccc(C)c2)nn1`, with “inactive”.
Under `Cc1cccn2c(=O)c(/C=C3\SC(=S)N(CC(C)C)C3=O)c(NCCCOC(C)C)nc12` stands 0.164 (active); under `COc1ccc(-n2c(SCC(=O)NCc3ccco3)nnc2-c2c[nH]c3ccccc23)cc1`, “inactive”.
Under `CCS(=O)(=O)c1ccc2c(c1)N(S(=O)(=O)c1ccccc1)CC(C(=O)O)O2` (configuration not stated) stands “inactive”.
For the compound `O=S(=O)(c1ccc2ccccc2c1)N1CCN(S(=O)(=O)N2CCOCC2)CC1`, the fluorescence ratio F(max-min)/F0 result is “inactive”.
Under `O=C(Nc1ccccc1N1CCOCC1)c1csc2c1CCCC2` stands “inactive”; under `COc1ccc(C(=O)CSc2n[nH]c(N)n2)cc1`, “inactive”; under `CC(=O)N(C1=C(Cl)C(=O)c2ccccc2C1=O)c1ccc(C(=O)O)cc1`, “inactive”.
Then `CC(C)(C)n1c(=O)[nH]c2c(c1=O)CCC2`, with “inactive”.
Under `CCCCC(=O)Nc1ccc2c(c1)C(=O)NC2=O` stands “inactive”; under `CCOC(=O)Cc1csc(SCc2cc(=O)oc3cc(O)ccc23)n1`, “inactive”.
In the case of `O=C(COc1ccc(Cl)cc1)NC(=S)Nc1ccccc1N1CCOCC1`, the fluorescence ratio F(max-min)/F0 entry is “inactive”.
Then `COc1ccc(C(=O)NNC(=S)NC(=O)c2ccccc2)cc1`, with “inactive”; and `COc1cccc(CNC(=O)C2CCN(S(=O)(=O)c3cccc4cccnc34)CC2)c1`, with “inactive”.
Then `CCOc1cc(-c2conc2N)cc(OCC)c1OCC`, with “inactive”; and `O=C(CCN1CCc2ccccc2C(O)(c2ccccc2)C1)c1ccc2c(c1)OCCO2` (configuration not stated), with “inactive”.
Then `COc1cc2c(cc1O)C(SC)=NC(C)(C)C2`, with “inactive”; and `Cc1cccc(NC(=O)C(C)N2C(=O)C3C4CC(C(Br)C4Br)C3C2=O)c1` (configuration not stated), with “inactive”.
For the compound `Cc1ccc2nc(-c3ccc(NC(=O)CN(C)S(=O)(=O)c4ccccc4)cc3)sc2c1`, the fluorescence ratio F(max-min)/F0 result is “inactive”.
For `Cc1cccc(Cn2cnc3c(N)c(C)c(C)cc32)c1`, the fluorescence ratio F(max-min)/F0 entry is “inactive”.
Under `Cc1ccc(Nc2nc(-c3ccc(O)cc3O)cs2)nc1` stands “inactive”.
Take `O=C(CN1CCN(c2ccccn2)CC1)NC1CCCCC1`: the fluorescence ratio F(max-min)/F0 entry is “inactive”.
Then `CCOC(=O)c1c(C)[nH]c(=S)c(C#N)c1-c1ccccc1`, with “inactive”; and `O=C(CSc1c2c(nc3ccc(Cl)cc13)CCCC2)NCc1ccco1`, with “inactive”.
Then `CCC(C)Sc1nc(C)nc2c1c(=O)n(C)c(=O)n2C` (configuration not stated), with “inactive”.
Take `Cc1ccc(N/C(N)=N/c2nc(C(F)(F)F)cc(C(F)(F)F)n2)cc1`: the fluorescence ratio F(max-min)/F0 entry was “inactive”.
Under `O=C(Nc1ccc(Br)cc1F)C1CC(=O)N(C2CCCCC2)C1` (configuration not stated) stands “inactive”; under `COC(=O)Cn1c(O)c(N=NC(=O)OC)c2ccccc21`, “inactive”; under `COc1ccc(NC(=O)c2cc(-c3ccc(C)o3)nc3ccccc23)cc1`, “inactive”.
Regarding `Brc1ccccc1C1Nc2cccc3cccc(c23)N1`, the fluorescence ratio F(max-min)/F0 result was “inactive”.
Then `COCC(C)NC(=O)c1ccc(Cl)c(Cl)c1` (configuration not stated), with “inactive”.
Then `COc1ccc(S(=O)(=O)N2CCN(C(=O)NC3CCCCC3)CC2)cc1`, with “inactive”; and `CCOC(=O)CNC(=O)CSc1nc2cccnc2n1CC`, with “inactive”; and `Fc1cccc(Cl)c1COc1ccc(-c2nnco2)cc1`, with “inactive”.
For the compound `CCSc1nsc(NC(=O)Nc2cccc(C(C)=O)c2)n1`, the fluorescence ratio F(max-min)/F0 entry is “inactive”.
Then `O=C(Nc1nc2c(F)cc(F)cc2s1)C1COc2ccccc2O1` (configuration not stated), with “inactive”; and `CCCCC(=O)NNC(=S)NC(=O)C(c1ccccc1)c1ccccc1`, with “inactive”; and `O=C(CC(O)(C(F)(F)F)C(F)(F)F)Nc1ccc(Cl)c(Cl)c1`, with “inactive”.
`COc1ccc(Nc2nc(-c3cccnc3)nc3ccccc23)cn1`: the fluorescence ratio F(max-min)/F0 result is “inactive”.
Under `CCCc1cc(=S)n2c([nH]c3ccccc32)c1C#N` stands “inactive”.
Under `Cc1nccn1CCC1CCCCN1C(=O)CCc1nnc(-c2ccsc2)o1` (configuration not stated) stands “inactive”; under `O=C(Nc1cccc(Cl)c1)c1cncn1-c1ccc(F)cc1`, “inactive”; under `COc1ccc(OC)c(Nc2nc3ccccc3n3cnnc23)c1`, “inactive”.
Then `O=C1CCCN1CCCNC(=S)Nc1ccc(F)c(Cl)c1`, with “inactive”.
With `CC1CCCCN1S(=O)(=O)c1ccc(C(=O)Nc2nnc(-c3cccs3)o2)cc1` (configuration not stated), the fluorescence ratio F(max-min)/F0 result is “inactive”.
Consider `Cc1cc(=O)oc2cc(NC(=O)C3CC(=O)N(Cc4ccccc4)C3)ccc12` (configuration not stated), for which the fluorescence ratio F(max-min)/F0 entry was “inactive”.
Then `CCOC1CCCCC1NS(=O)(=O)c1ccc(Cl)cc1` (configuration not stated), with “inactive”.
Then `CC(C)NC(=S)Nc1cccc2cnccc12`, with “inactive”; and `CCOC(=O)c1c(NC(=O)CNC2CCCc3ccccc32)sc(C(N)=O)c1C` (configuration not stated), with “inactive”.
Then `COC(=O)c1ccc(C2C3=C(Nc4nnnn42)c2ccccc2OC3)cc1` (configuration not stated), with “inactive”; and `COc1ccc(C2SCCN2S(=O)(=O)c2ccccc2)cc1OC` (configuration not stated), with “inactive”; and `Cc1ccc(C(=O)COC(=O)CCN2C(=O)C3C4CC(C(Br)C4Br)C3C2=O)cc1` (configuration not stated), with “inactive”.
As for `CC(=O)N1c2ccc(S(=O)(=O)N3CCCC(C(=O)Nc4cccc(Cl)c4)C3)cc2CC1C` (configuration not stated), the fluorescence ratio F(max-min)/F0 entry was “inactive”.
Under `FC(F)Oc1ccc(NC(=S)NCc2ccco2)cc1Cl` stands “inactive”; under `COc1ccccc1N(CC(=O)N1CCCCC1)S(=O)(=O)c1ccccc1`, “inactive”.
With `CC(C)CNc1ncnc2c1cnn2Cc1ccc(Cl)cc1`, the fluorescence ratio F(max-min)/F0 result was “inactive”.
Then `CCOC(=O)Nc1ccc2c(c1)N(C(=O)CCN1CCN(CCO)CC1)c1ccccc1CC2`, with “inactive”.
Under `CC(C)OCCCNc1ncnc2c1[nH]c1ccc(F)cc12` stands “inactive”; under `CCN(C(=O)CSc1nnc2ccccn12)C1CCS(=O)(=O)C1` (configuration not stated), “inactive”.
Under `CCOCc1nnc(NC(=O)CCC2CCCCC2)s1` stands “inactive”; under `CN(C)CCn1c(=S)[nH]c2ccc(Cl)cc2c1=O`, “inactive”.
`N#CC1=C(N)Oc2c(sc3ccccc23)C1c1ccco1` (configuration not stated): the fluorescence ratio F(max-min)/F0 is 0.504 (active).
Then `CCCc1[nH]nc2c1C(c1ccc(Br)s1)C(C#N)=C(N)O2` (configuration not stated), with “inactive”; and `O=C(c1ccc(O)cc1)c1ccc(C(=O)O)c(C(=O)O)c1`, with “inactive”; and `CN(CC(=O)Nc1ccccc1Cl)C(=O)COc1cccc2c1OC(C)(C)C2`, with “inactive”.
Then `COCc1nnc(NC(=O)c2ccc3c(c2)OCO3)s1`, with “inactive”.
Then `O=C(CSc1nncn1-c1cccnc1)N1CCOCC1`, with “inactive”.
For `O=C(Cc1ccccn1)c1ccc(O)cc1O`, the fluorescence ratio F(max-min)/F0 result was “inactive”.
Then `O=C(C1CCN(S(=O)(=O)c2cnc[nH]2)CC1)N1CCN(Cc2ccc3c(c2)OCO3)CC1`, with “inactive”.
